Experimental data taken from article PMC7862700, “An all-to-all approach to the identification of sequence-specific readers for epigenetic DNA modifications on cytosine”.

Key:
Assay in all cases: DAPPL (digital affinity profiling via proximity ligation, sequencing); 10 mM Tris-HCl pH 7.5, 50 mM NaCl, 1 mM DTT, 4% glycerol, room temperature, 30 min; GST-TFs on glutathione beads, 16-mer random dsDNA library, 0.1% formaldehyde crosslink after washing; high values mean tight binding
Conditions in all cases: protein: recombinant; tags: N-terminal GST; dsDNA, one strand shown
FLI1 = target: T1, FLI1 (Homo sapiens, UniProt Q01543 1-452)
T1 sequence: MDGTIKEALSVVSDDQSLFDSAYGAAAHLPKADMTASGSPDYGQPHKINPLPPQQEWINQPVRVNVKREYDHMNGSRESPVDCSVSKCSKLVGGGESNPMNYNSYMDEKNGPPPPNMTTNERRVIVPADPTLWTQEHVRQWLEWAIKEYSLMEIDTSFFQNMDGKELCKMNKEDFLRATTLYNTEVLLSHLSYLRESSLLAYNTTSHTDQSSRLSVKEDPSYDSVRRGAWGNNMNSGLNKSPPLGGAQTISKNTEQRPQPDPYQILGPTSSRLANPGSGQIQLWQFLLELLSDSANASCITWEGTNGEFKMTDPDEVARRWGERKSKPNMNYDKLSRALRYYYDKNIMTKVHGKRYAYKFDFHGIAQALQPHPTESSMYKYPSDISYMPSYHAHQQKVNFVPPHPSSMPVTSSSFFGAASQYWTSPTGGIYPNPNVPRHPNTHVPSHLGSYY
Procedure, shortened: (§1)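 A tag-only sample was pooled with DNA-barcoded human transcription factors that had been expressed in yeast as GST fusions and captured on glutathione beads. The pools were incubated for 30 min at room temperature with 200 nmole of a random double-stranded 16-mer DNA library in Tris/NaCl/DTT/glycerol buffer, then washed, crosslinked with 0.1% formaldehyde, proximity-ligated (BsaI/T4 ligase, 1 h, 37 °C), PCR-amplified and sequenced on an Illumina NextSeq500. Binding signal is each hexamer's read frequency for a factor divided by its frequency for the tag-only sample.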

ELK1 = target: T2, ELK1 (Homo sapiens, UniProt P19419 1-428)
T2 sequence: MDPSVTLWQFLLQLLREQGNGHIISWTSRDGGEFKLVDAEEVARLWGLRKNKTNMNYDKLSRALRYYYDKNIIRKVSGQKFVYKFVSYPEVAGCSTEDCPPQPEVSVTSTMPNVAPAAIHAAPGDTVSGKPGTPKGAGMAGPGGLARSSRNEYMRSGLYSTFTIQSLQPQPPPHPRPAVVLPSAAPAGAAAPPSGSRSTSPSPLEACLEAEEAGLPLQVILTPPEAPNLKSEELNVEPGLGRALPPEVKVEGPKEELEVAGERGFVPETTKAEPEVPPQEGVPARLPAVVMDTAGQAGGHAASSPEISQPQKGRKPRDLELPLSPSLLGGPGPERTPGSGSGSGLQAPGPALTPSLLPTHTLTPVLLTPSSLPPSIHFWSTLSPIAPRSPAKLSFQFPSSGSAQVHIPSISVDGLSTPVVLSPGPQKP
Procedure, shortened: as §1

GABPA = target: T3, GABPA (Homo sapiens, UniProt Q06546 1-454)
T3 sequence: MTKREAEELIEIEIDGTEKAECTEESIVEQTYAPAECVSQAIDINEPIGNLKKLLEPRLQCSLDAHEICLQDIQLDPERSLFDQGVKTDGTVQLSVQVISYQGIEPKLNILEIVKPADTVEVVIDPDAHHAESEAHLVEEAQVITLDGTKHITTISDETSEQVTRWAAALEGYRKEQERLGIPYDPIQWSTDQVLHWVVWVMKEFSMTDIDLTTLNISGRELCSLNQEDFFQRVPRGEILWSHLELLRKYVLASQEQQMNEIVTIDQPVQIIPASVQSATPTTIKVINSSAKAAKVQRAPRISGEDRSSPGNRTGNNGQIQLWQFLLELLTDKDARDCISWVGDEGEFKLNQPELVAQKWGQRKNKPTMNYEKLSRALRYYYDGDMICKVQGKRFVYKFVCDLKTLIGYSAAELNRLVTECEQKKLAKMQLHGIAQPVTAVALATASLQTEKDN
Procedure, shortened: as §1

ERG = target: T4, ERG (Homo sapiens, UniProt P11308 1-479)
T4 sequence: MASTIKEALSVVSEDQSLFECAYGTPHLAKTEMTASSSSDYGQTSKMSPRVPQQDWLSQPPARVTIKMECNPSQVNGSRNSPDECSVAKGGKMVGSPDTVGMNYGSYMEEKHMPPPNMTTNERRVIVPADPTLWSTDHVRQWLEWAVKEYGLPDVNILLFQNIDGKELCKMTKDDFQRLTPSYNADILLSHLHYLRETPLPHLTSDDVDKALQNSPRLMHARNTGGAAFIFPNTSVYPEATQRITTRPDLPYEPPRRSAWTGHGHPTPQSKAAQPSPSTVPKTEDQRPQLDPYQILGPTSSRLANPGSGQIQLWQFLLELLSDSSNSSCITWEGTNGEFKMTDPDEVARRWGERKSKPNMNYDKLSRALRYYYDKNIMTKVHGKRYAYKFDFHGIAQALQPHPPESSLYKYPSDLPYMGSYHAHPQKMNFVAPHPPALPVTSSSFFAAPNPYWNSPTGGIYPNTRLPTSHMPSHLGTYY
Procedure, shortened: as §1

ELF1 = ELF1 (Homo sapiens, UniProt P32519 1-619)
ELF1, sequence (P32519 whole entry): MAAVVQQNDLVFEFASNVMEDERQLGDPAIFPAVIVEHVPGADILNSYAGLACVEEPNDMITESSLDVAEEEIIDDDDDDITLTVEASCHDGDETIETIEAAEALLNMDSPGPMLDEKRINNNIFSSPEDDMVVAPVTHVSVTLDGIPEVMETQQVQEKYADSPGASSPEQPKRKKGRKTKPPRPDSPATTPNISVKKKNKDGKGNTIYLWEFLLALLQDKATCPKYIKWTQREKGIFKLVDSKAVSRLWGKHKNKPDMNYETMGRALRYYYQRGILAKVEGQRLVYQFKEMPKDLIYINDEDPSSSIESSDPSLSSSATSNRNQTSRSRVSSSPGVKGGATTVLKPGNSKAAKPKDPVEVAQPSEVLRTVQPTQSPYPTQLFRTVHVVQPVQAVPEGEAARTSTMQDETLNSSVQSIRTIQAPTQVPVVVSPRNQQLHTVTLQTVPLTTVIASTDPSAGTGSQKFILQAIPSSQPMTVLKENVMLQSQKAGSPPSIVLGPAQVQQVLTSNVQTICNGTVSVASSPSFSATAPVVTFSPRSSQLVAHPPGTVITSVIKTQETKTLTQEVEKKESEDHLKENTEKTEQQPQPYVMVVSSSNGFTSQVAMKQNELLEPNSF
Procedure, shortened: as §1

EHF = target: T5, EHF (Homo sapiens, UniProt Q9NZC4 1-300)
T5 sequence: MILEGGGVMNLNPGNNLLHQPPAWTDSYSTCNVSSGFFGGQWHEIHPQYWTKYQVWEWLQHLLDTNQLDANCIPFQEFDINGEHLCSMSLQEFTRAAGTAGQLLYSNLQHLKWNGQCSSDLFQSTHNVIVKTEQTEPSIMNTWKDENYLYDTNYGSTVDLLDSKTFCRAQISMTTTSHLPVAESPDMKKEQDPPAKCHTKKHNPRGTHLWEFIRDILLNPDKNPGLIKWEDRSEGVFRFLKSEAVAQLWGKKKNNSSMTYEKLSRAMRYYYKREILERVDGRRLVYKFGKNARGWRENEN
Procedure, shortened: as §1

SPI1 = SPI1 (Homo sapiens, UniProt P17947 1-270)
Procedure, shortened: as §1

SPIB = SPIB (Homo sapiens, UniProt Q01892 1-262)
SPIB, sequence (Q01892 whole entry): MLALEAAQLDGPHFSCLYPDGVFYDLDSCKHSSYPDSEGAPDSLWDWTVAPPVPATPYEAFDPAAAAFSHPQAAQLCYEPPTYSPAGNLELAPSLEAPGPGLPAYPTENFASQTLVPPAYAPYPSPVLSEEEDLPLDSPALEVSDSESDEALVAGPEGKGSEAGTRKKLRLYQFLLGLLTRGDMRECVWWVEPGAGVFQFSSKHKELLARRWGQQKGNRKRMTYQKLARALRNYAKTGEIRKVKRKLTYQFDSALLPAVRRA
Procedure, shortened: as §1

ELK3 = target: T6, ELK3 (Homo sapiens, UniProt P41970 1-407)
T6 sequence: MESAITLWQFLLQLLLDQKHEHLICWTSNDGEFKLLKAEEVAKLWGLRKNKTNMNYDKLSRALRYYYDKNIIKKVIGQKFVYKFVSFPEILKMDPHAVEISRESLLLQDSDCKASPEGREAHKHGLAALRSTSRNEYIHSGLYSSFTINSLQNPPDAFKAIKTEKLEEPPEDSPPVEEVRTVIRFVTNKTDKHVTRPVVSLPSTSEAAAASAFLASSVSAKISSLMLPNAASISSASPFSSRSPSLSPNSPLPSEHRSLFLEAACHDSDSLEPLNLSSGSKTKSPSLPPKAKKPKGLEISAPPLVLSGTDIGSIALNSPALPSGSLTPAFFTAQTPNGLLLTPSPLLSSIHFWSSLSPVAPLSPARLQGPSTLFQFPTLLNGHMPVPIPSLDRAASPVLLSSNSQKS
Procedure, shortened: as §1

Q: How did the binding signal (FLI1) turn out when CTTTCT was run?
A: 1.6 fold enrichment (6-mer frequency, TF over GST control)

Q: And the binding signal (ELK1)?
A: 1.6 fold enrichment (6-mer frequency, TF over GST control)

Q: And the binding signal (GABPA)?
A: 1.5 fold enrichment (6-mer frequency, TF over GST control)

Q: And the binding signal (ERG)?
A: 1.53 fold enrichment (6-mer frequency, TF over GST control)

Q: What about the binding signal (ELF1) of the same sequence?
A: 1.55 fold enrichment (6-mer frequency, TF over GST control)

Q: And the binding signal (EHF)?
A: 1.53 fold enrichment (6-mer frequency, TF over GST control)

Q: What about the binding signal (SPI1) of the same sequence?
A: 1.67 fold enrichment (6-mer frequency, TF over GST control)

Q: What about the binding signal (SPIB) of the same sequence?
A: 1.48 fold enrichment (6-mer frequency, TF over GST control)

Q: What about the binding signal (ELK3) of the same sequence?
A: 1.65 fold enrichment (6-mer frequency, TF over GST control)
